# Test results taken from publication PMC12136788.
# Residue numbers refer to the chain shown, from its start. Over roughly 5,800 sequences, “enrichment r” has its median near 0.54; the highest 2% begin near 16. What follows is part of a selection rich in the highest values, with near analogues and random picks from the rest.
# B1: chr8:86558718:86558819:+|3pUTR|ENSG00000085719|unk|total|mutant (ssRNA)
# RNA: GGGAGUUCUACAGUCCGACGAUCCUGUUGUUGUUUUUGUUUACUUUCAUAUGAUGAAAAUGCUGUGUUUAAGUGUUUGUCAACCGGAAGAAUGGAAAACUGUUGGGAUGAUGUGGUUUGCAGGUUGCUGUGCCUGAUUCACAGCAACAGAGGAUUGAGCAUCA
# B2: chr13:20822168:20822271:-|CDS|ENSG00000132953|unk|FALSE|unique (ssRNA)
# RNA: GGGAGUUCUACAGUCCGACGAUCUCGAAAAAUCAGAGAAGAUUCAGAUAUGGCACAAGAUUCUCUGCAGUGCCUUGCCCAGUUAGCUUCUCUUCAUGGACCCAUCUUCCCAGAUGAAGGAUCACAAGUUGAUUAUCUAGCACACAACAGAGGAUUGAGCAUCA
# B3: chr21:43758806:43758907:+|3pUTR|ENSG00000160209|msi1|FALSE|unique (ssRNA)
# RNA: GGGAGUUCUACAGUCCGACGAUCACUUUCUUAAUCCAGUUUUUCAAACUUCUCCCUGUAGACCGUAAGGAUGAAUUCCACAAUAGGAUCCUUUUUAAAAUCGAUUUUAAAUUGUUGCCUAGUCCUGCCAAGGUUAUUAUGUGCCAACAGAGGAUUGAGCAUCA
# B4: chr14:21351797:21351898:-|3pUTR|ENSG00000092201|msi1|FALSE|unique (ssRNA)
# RNA: GGGAGUUCUACAGUCCGACGAUCGAGGAAGGCUCAAAGGAGUCAACAUUUAUAUCUGGAAGGGACAAGUCAUGCCUUGGGCCUAGAAUACCCUGAUGAGAAAAGAGAAGAGGAAGGGAGGCCAUAUCUACAACACAGCCUCUCCAACAGAGGAUUGAGCAUCA
# B5: ENSG00000120802:stop:overlap|stop_codon|ENSG00000120802|stop_codon|NA|stop_codon (ssRNA)
# RNA: GGGAGUUCUACAGUCCGACGAUCGUGGAACAUUAUUUGGAGGAGAAGUAUGCAAAGUAAUUAAAAAGCGUGGAAAUAAACACUAGUAAAAUUAAGGACAAAAAGACAUCUAUCUUAUCUUUCAGGUACUUUAUGCCAACAUUUCAACAGAGGAUUGAGCAUCA
# B6: chr1:213241217:213241334:+|CDS|ENSG00000136643|unk|FALSE|unique (ssRNA)
# RNA: GGGAGUUCUACAGUCCGACGAUCAGUUCUCCAAGAACAUCAGAUUCCCUCAGUAGAUCAAAAAAUAGCCCCAUGGAAUUCUUUAGGAUAGACAGUAAGGAUAGCGCAAGUGAACUCCUGGGACUUGACUUUGGAGAAAAAUUGCAACAGAGGAUUGAGCAUCA
# B7: chr3:121431430:121432303:-|three_prime_utr|ENSG00000051341|control|control|control (ssRNA)
# RNA: GGGAGUUCUACAGUCCGACGAUCUGGAAAGAACAGAGAUUACCCUUUCACCUACCUCAGCAAAACAAACUUUCAAGUCUUGAUAGACUUAGCCUAGUAAUUUUAUAGUGAGAGUUUCAAACUAUAUAUCAGUGUCUAUAGCAUCAACAGAGGAUUGAGCAUCA
# B8: ENSG00000177426:stop:overlap|stop_codon|ENSG00000177426|stop_codon|NA|stop_codon (ssRNA)
# RNA: GGGAGUUCUACAGUCCGACGAUCCUCAAAGACAGAAGGAAUAUCUUUUUAUUGUAAACUUGAUAGUGUUAAAAGCUAAUAACUAGCUAUUUAGAGAACACAGAAACACUUGACAGUCAUCUAUCAGAUAGCAUUUCCUUUAAUCAACAGAGGAUUGAGCAUCA
# B9: ENSG00000107863:be:win_1951|CDS|ENSG00000107863|bound_else_gene|NA|bound_elsewhere_windowed (ssRNA)
# RNA: GGGAGUUCUACAGUCCGACGAUCCCAGUAAAUCACUUGCAUCAGAACAGUCUGUUGAAUCAGCAGACAUGGGUAAGGACUGACAGUGCCCCCGAUCAGCAAGUGGAGACUGGGAAAUCCCCCUCUUUAUCUGGAGCCUCUGCCCAACAGAGGAUUGAGCAUCA
# B10: chr9:122240152:122240253:-|3pUTR|ENSG00000119446|msi1|total|mutant (ssRNA)
# RNA: GGGAGUUCUACAGUCCGACGAUCCUUCUUGGAGUACCGAAUUCACCAUUUUAUCCGUAAGUCUUCAAAGGAUUAUGGUGGACCCGAACUUACACCGUGCAAAACCGUCUUCUAUUUUUAACCGGAACUCCGAAAAAACUCCGACAACAGAGGAUUGAGCAUCA
# B11: ENSG00000070961:be:win_4551|3pUTR|ENSG00000070961|bound_else_gene|NA|bound_elsewhere_windowed (ssRNA)
# RNA: GGGAGUUCUACAGUCCGACGAUCAAUGAAAGAUGCUUGAAAUGCUUUUGUUAUUUCAGGCAAAUCAAAUUAAAUCAGACUAUCAAACUACAAGAGAACCUUAGUCUUUUUUGUUUUUGUCUAAACAUGUUAGUUUAGUGAUGUCAACAGAGGAUUGAGCAUCA
# B12: chr1:213241217:213241334:+|CDS|ENSG00000136643|unk|total|mutant (ssRNA)
# RNA: B6 RNA with U53C, A54C, U65C, A66C, U83C, A84C, U88C, A89C, U101C, A102C
# B13: chr9:122240152:122240253:-|3pUTR|ENSG00000119446|msi1|FALSE|unique (ssRNA)
# RNA: GGGAGUUCUACAGUCCGACGAUCCUUCUUGGAGUAUAGAAUUCACCAUUUUAUCCGUAAGUCUUCAAAGGAUUAUGGUGGACUAGAACUUACAUAGUGCAAAAUAGUCUUCUAUUUUUAAUAGGAACUUAGAAAAAACUUAGACAACAGAGGAUUGAGCAUCA
# B14: ENSG00000198589:be:win_3051|CDS|ENSG00000198589|bound_else_gene|NA|bound_elsewhere_windowed (ssRNA)
# RNA: GGGAGUUCUACAGUCCGACGAUCAGAAAUGAAAGCUGAGCAAGAAAAUCAGGAGUUACCAGAUGAAGGCACUUUGGAAGAAACACUGACAAAUGAGACAAGGAAUGCAGAUGAUUUAGAAGUAUCUUCUGACAUAAUAGAAGCCAACAGAGGAUUGAGCAUCA
# Molecular target: MSI1 full-length (mouse, UniProt Q61474 1-362)
# Experiment: nsRBNS (natural sequence RNA bind-n-seq); RBNS binding buffer (assumed for nsRBNS): 25 mM Tris pH 7.5, 150 mM KCl, 3 mM MgCl2, 0.01% Triton X-100, 500 ug/ml BSA, 20 U/ml SUPERase-In, 4 C; UNK is unkempt and MSI1 is Musashi-1; names of the RNAs are library labels; protein concentration not given here; high values mean tight binding
# Chain of MSI1 full-length (Q61474 whole entry): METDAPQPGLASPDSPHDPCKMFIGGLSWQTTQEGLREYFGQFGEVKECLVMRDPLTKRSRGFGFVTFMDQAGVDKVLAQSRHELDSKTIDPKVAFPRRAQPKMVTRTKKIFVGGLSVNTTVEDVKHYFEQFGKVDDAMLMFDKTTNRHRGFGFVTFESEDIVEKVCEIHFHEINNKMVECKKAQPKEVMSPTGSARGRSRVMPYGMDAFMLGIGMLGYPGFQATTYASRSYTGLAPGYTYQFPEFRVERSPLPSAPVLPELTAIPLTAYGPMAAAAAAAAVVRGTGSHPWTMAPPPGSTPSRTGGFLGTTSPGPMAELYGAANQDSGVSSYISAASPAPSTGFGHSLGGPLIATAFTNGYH
row,Binder,binding signal
1,B1,0.342 enrichment R
2,B2,0.341 enrichment R
3,B3,0.936 enrichment R
4,B4,0.748 enrichment R
5,B5,1.57 enrichment R
6,B6,24.6 enrichment R
7,B7,17.4 enrichment R
8,B8,0.812 enrichment R
9,B9,0.425 enrichment R
10,B10,0.272 enrichment R
11,B11,1.39 enrichment R
12,B12,0.533 enrichment R
13,B13,20.5 enrichment R
14,B14,0.825 enrichment R
